# The whole screen tested about 48,000 compounds, of which about 13,000 (27%) showed an effect of 50% or more. The list shows a part of the results.
# System: Wolbachia pipientis
# Experiment: Anti-Wolbachia Cell-Based Screen
# Type: functional
# Parameters: scale not given: in the data most compounds retested in dose-response had high values
# Settings: 5 µM
row,Compound,Percent Effect [%]
1,Cc1nc(C2CCCN(C(=O)CCCOc3cccc(F)c3)C2)no1 (centres undefined),-2.46
2,COCCN(CC(N)=O)CC1CCCN(C2Cc3ccccc3C2)C1 (centres undefined),-0.9874
3,Cc1cc(F)ccc1N1CCC(N2C[C@@H](C)[C@@](C)(O)C2)CC1,-24.61
4,NS(=O)(=O)N1CCc2ccc(NC(=O)Cc3ccc(F)cc3)cc21,-5.162
5,Cc1nn(-c2ccccc2)nc1C(=O)NCC(c1ccco1)N(C)C (centres undefined),-4.253
6,CC(C)c1cc(NCC(C)N2CCCC2)n2nccc2n1 (centres undefined),-22.52
7,Cc1ccc(NC(=O)Cn2cc(I)cn2)cc1,92.57
8,CCn1cnnc1CNC(=O)N(C)Cc1ccc2c(c1)OCO2,127.8
9,O=C(C1CC(=O)N(C2CC2)C1)N1CCC(Oc2ccccc2Cl)CC1 (centres undefined),2.803
10,N#CCCN(Cc1ccccn1)C(=O)Nc1cccc(F)c1,3.903
11,COCCc1noc(CNC(C)(CO)C2CCCCC2)n1 (centres undefined),130.3
12,CCn1c(CN2CCCC2)nnc1C1CCN(Cc2ccc(C)o2)CC1,10.89
13,O=C(NC[C@H]1CCCN1)c1cc(COc2cccc(C(F)(F)F)c2)[nH]n1,-12.79
14,N#Cc1cnc(NCc2cccc(C(=O)N3CCCC3)c2)c(Cl)c1,-5.94
15,N#Cc1cccc(OC2CCN(C(=O)c3cncc(O)c3)CC2)c1,-9.362
16,CC(C)N(C)S(=O)(=O)c1ccc2c(c1)CCN(C(=O)c1ccccn1)C2,85.52
17,CN(C)c1ncnc2c1CCN(c1cc(C(F)(F)F)ncn1)CC2,-1.194
18,O=C(NCCn1ccnc1)c1ccn(-c2cccc(F)c2)n1,3.245
19,CCOCCN1CCN(CCc2nc3ccccc3c(=O)[nH]2)CC1,-16.1
20,Cc1nn(CCO)c(C)c1CNC1CCc2c(F)cccc21 (centres undefined),1.037
21,CN(C)C(=O)CO[C@@H]1CC[C@H]2[C@H]1OCCN2c1ncccn1.O=C(O)C(F)(F)F,-13.26
22,O=C(O)C(F)(F)F.O=C(O)c1c(NC2CCC2)ncc2c1CCN(C1CCOC1)C2 (centres undefined),-12.61

row,Compound,Percent Effect [%]
1,O=C(CNC1CCc2ncnn2C1)NCCc1cccs1 (centres undefined),2.681
2,O=C(O)C(F)(F)F.O=C(O)C(F)(F)F.O=C(O)C(F)(F)F.c1cncc(CN2CC[C@@H]3[C@@H]2CCN3Cc2ccc3c(c2)OCO3)c1,-20.95
3,CCS(=O)(=O)N1CCC2(CN(c3cccc(C)n3)C2)C1.O=C(O)C(F)(F)F,1.878
4,COc1ccc(C(=O)N2CCC(Nc3cccnn3)CC2)cn1,104
5,O=C(NC1CCCNC1)c1cc(COc2cccc(C(F)(F)F)c2)[nH]n1 (centres undefined),2.713
6,Cc1cnc(C(=O)NCC(c2ccc(C)o2)N2CCOCC2)cn1 (centres undefined),-11.84
7,CC(=O)N1CCC(NC(=O)CN2CCCc3c(F)ccc(C)c32)CC1,96.3
8,CCCN(C)c1ncc2c(n1)N(C)CCN(CC1CC1)C2=O,98.31
9,Cc1ccc(-c2noc(CCC3CCN(C)CC3)n2)nn1,-9.501
10,CCN(Cc1ccc(OC)c(F)c1)Cc1nc2c(cnn2C)c(=O)[nH]1,142.5
11,O=C(Nc1ccccc1)C1CCN(C(=O)COc2ccccc2F)CC1,17.88
12,Cc1cc(C(=O)NCC2COCc3c(C)nnn3C2)no1 (centres undefined),-12.47
13,CN(Cc1nnc2ccccn12)C(=O)CCC1CCCC1,-7.535
14,O=C(Nc1cc(CSCCO)ccn1)c1ccc(Cl)o1,-51
15,Cc1ccsc1C(=O)NCc1cccnc1N(C)CCc1ccccn1,-9.716
16,COCC1CN(C(=O)COc2ccccc2C)Cc2ncn(C)c21.O=C(O)C(F)(F)F (centres undefined),-9.212
17,COc1coc(CN2CCCC3(CCC(=O)N(CC4CC4)C3)C2)cc1=O (centres undefined),-7.938
18,O=C(c1cnc(COc2ccccc2)nc1O)N1CCC(F)(F)CC1,10.39
19,CN(C)c1ccc(CC(=O)N2CCOCC(O)C2)cc1 (centres undefined),-50.44
20,COc1ccc(-n2nnc(C(N)=O)n2)cc1,106.9
21,CCC(C)C(=O)NCc1ccn(-c2ccc(F)cc2)n1 (centres undefined),-3.834
22,CC(C)Oc1ccc(C(=O)NCc2ccc3c(c2)CCCN3C)cn1,82.05

row,Compound,Percent Effect [%]
1,CCC[C@@H]1CN(Cc2ccc(N(C)C)nc2)C[C@H]1N(C)C,-0.1894
2,F[C@@H]1CN(CC2CC2)C[C@@H]1OCc1nc2cnccc2[nH]1,0.2441
3,CN(C)C(=O)CO[C@@H]1CC[C@H]2[C@H]1OCCN2c1ncc(F)cn1.O=C(O)C(F)(F)F,112.4
4,c1ccc(C2CN(C3CC3)CC3(CCN(Cc4cscn4)CC3)C2)cc1 (centres undefined),-14.1
5,O=C(c1ccc2c(c1)OCO2)N1C[C@H](OCC2CC2)[C@H]2COC[C@H]21,-18.04
6,CN1CCN([C@@H]2CCN(Cc3ccc4cc(F)ccc4n3)C[C@H]2O)CC1,-21.32
7,CCSc1ncc(CN2CCN(c3ccc(C#N)cc3)C(=O)C2)cn1,-0.09513
8,NC(=O)COc1ccc(CN2CCC(O)(CN3CCCCC3)C2)cc1Cl (centres undefined),-2.336
9,FC1(F)CCN(Cc2ccccn2)CC12CCN(c1ncccn1)C2.O=C(O)C(F)(F)F (centres undefined),99.55
10,CN(C)Cc1nnc(C2CCN(c3ncccc3Cl)CC2)n1C1CC1,-16.88
11,Cc1nn(C)c(N(C)C)c1CNCc1cccnc1N(C)C,64.69
12,CCOc1ccc(-c2nc(CN(C)Cc3c(C)noc3C)cs2)cc1,-23.12
13,CS(=O)(=O)NCC(=O)N1CCCC1c1noc(C2CC2)n1 (centres undefined),-4.288
14,COc1ccc(C[C@H]2CN(Cc3ccoc3)CC[C@H]2OC)cc1.O=C(O)C(F)(F)F,63.46
15,CC(C)NC(=O)C1CCc2nnc(CNC(=O)C3CC3)n21 (centres undefined),113.3
16,O=C(CN1CCN(c2ccc3nncn3n2)CC1)NC1CCCCC1,14.04
17,O=C(NCC1CC1)Nc1cnc2cc(Cl)ccc2c1O,-14.95
18,O=C(NCc1cccnc1)c1ccc2nccn2c1,107.5
19,Cc1cccc(OCCC(=O)N2CCCN(C(N)=O)CC2)c1C,-12.46
20,CN(Cc1cn2c(n1)CN(CC1CCOC1)CC2)Cc1ccco1.O=C(O)C(F)(F)F.O=C(O)C(F)(F)F (centres undefined),11.13
